The results in this text go back to PubChem BioAssay (NCI).

Compounds without any hit were thinned out: in the full panel of roughly 83,000, 20% have a hit.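 Compound tested at a single concentration for 48 hours in 96-well plates; a percent growth value below 10 was scored as active.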 Unmarked numbers belong to inactive results. Calls of active or inactive are those of the source.

In the first assay the test system is PC-3 prostate. Briefly: NCI-60 one-dose screen, 48 h (100 = growth as untreated, 0 = no growth, -100 = all killed). To be noted: 10 µM.
Regarding `S=C1SCC(c2ccccc2)S1` (stereo not drawn), the growth was 99.7%.
On to `Nc1ncnc2[nH]c(=O)[nH]c12`, for which the growth was 201%.
Same read-out and setting: the value for `Cc1ccc(S(=O)(=O)Oc2ccc3c4c(c(=O)oc3c2)CCCCC4)cc1` was 33.5%; that for `CCN(CC)CCSCCN(CC)CC` was 96.5%.
On the same count and under the same terms, as for `O=C(Nc1ccccc1)Nc1cccc(-n2cc(-c3ccncc3)c(-c3ccc(O)c(Cl)c3)n2)c1`, the figure is 31.3%; as for `O=C(Nc1cccc(-n2cc(-c3ccncc3)c(-c3ccc(O)c(Cl)c3)n2)c1)c1cccc(C(F)(F)F)c1`, 21%; as for `O=C(CC(NC(=O)OCc1ccccc1)C(=O)OCc1ccccc1)OCc1ccccc1` (stereo not drawn), 93.8%.
Same read-out and setting: the value for `COc1ccc(Oc2nc(NC3CCCC3)nc(Sc3ccc(OC)cc3)n2)cc1` was 43%; that for `COc1ccc(-c2nn(-c3cccc(NC(=O)c4ccc(N5CCOCC5)c(C(F)(F)F)c4)c3)cc2-c2ccncc2)cc1Cl` was 42.7%.
As to `COc1ccc(-c2nn(-c3cccc(NC(=O)Nc4ccccc4)c3)cc2-c2ccncc2)cc1Cl`, the growth was 8.81% (active).
In the case of `CCCCCCCCCCCCCCCC(=O)OC1[C@@H](OC(=O)CCCCCCCCCCCCCCC)[C@@H](C(=O)N[C@@H](CCCCN)C(=O)OC)O[C@H]1n1cnc2c(=O)[nH]c(NC(=O)C(C)C)nc21` (stereo partly drawn), the growth was 103%.
Same read-out and setting: as for `CCc1ccc2c(c1)N(CCO)C1=C(C(=O)OC1)C2c1cc(OC)c(OC)c(OC)c1` (stereo not drawn), the figure is 26.9%.
The same measure, in the same setting: the value for `O=S(=O)(NCCCNc1nccc(-c2c(-c3ccc(F)cc3)nc3sccn23)n1)c1ccc2ccccc2c1` was 35.5%; that for `CN(C)c1ccc(/C=C/C=N/NC(=O)c2cc(O)c(O)c(O)c2)cc1` was 85.8%; that for `Cc1ccc(S(=O)(=O)OCCN(CCOS(=O)(=O)c2ccc(C)cc2)c2c[nH]c(=O)[nH]c2=O)cc1` was 94.6%.
On the same count and under the same terms, as for `O=c1oc2cc(OS(=O)(=O)c3ccccc3)ccc2c2c1CCCCC2`, the figure is 29.5%; as for `COc1ccc(-c2nn(-c3cccc(NC(=O)c4ccc5c(c4)OCCO5)c3)cc2-c2ccncc2)cc1Cl`, 10.4%.
`Cc1ncc(-c2ccoc2)c(NC2CCCCCC2)n1`: the growth is 105%.
Same read-out and setting: the value for `Clc1ccc(Sc2nc(NC3CC3)nc(Sc3ccc(Cl)cc3)n2)cc1` was 46.8%; that for `CN(C)CCN1C(=O)c2cccc3c(-c4ccc5ncn(C6CCCCC6)c5c4)ccc(c23)C1=O` was 22%; that for `O=C(Nc1cccc(-n2cc(-c3ccncc3)c(-c3ccc(O)c(Cl)c3)n2)c1)Nc1cccc(C(F)(F)F)c1` was -15.7% (active).
Same read-out and setting: the value for `CN(C)Cc1cn(-c2ncc(-c3ccc(C(F)(F)F)cc3)c(NC3CCCCCC3)n2)nn1` was 77.5%; that for `COc1ccc(/C=C/C(C)=N/OCC(=O)O)cc1` was 94.4%; that for `COc1ccc(-c2nn(-c3cccc(NC(=O)c4cc(C(F)(F)F)cc(C(F)(F)F)c4)c3)cc2-c2ccncc2)cc1Cl` was 40.7%.
Still for that read-out and setting: the value for `O=C1CC[C@@H]2CCCC[C@@H]2C1` was 85.3%.
With `COc1ccc(C2=NN(C(=O)c3ccc(S(C)(=O)=O)cc3)C(c3ccc(OC)c(OC)c3)C2)c(OC)c1` (stereo not drawn), the growth was 90.9%.
As to `O=C1OCC2=C1C(c1cccc(Cl)c1)c1cc3c(cc1N2CCO)CCC3` (stereo not drawn), the growth was 20.4%.
The same measure, in the same setting: as for `COc1ccc2c(c1)N(CCO)C1=C(C(=O)OC1)C2c1cc(OC)c(OC)c(OC)c1` (stereo not drawn), the figure is 21.9%; as for `CCOC(=O)c1ccoc1`, 99.7%; as for `O=S(=O)(NCCNc1nccc(-c2c(-c3ccc(F)cc3)nc3sccn23)n1)c1ccc2ccccc2c1`, 73.4%.
Still for that read-out and setting: as for `CC1=C(N2CCOCC2)C(N2CCOCC2)=C(C)C(=O)C1=O`, the figure is 104%; as for `O=C1OCC2=C1C(c1ccc(Cl)c(Cl)c1)c1cc3c(cc1N2CCO)OCCO3` (stereo not drawn), 19.1%; as for `COc1cc2c(cc1OC)N(CCO)C1=C(C(=O)OC1)C2c1ccc(Cl)c(Cl)c1` (stereo not drawn), 99.2%.
On the same count and under the same terms, as for `O=C1NC(=O)c2ncccc21`, the figure is 107%; as for `CNc1ncc(-c2ccc(C(F)(F)F)cc2)c(NC2CCCCCC2)n1`, 61.8%.
Take `COc1ccc(/C(=C2/O[C@@H]([C@H]3COC(C)(C)O3)[C@H]3OC(C)(C)O[C@@H]23)c2cc(OC)c(OC)c(OC)c2)cc1O`: the growth is 29.4%.
Same read-out and setting: as for `O=C(NC(Cc1ccc(O)cc1)C(=O)N=Nc1c(O)[nH]c2ccccc12)c1ccccc1` (stereo not drawn), the figure is 98.5%.
On the same count and under the same terms, as for `O=C(CNC(=O)OCc1ccccc1)NCC(=O)Oc1ccc([N+](=O)[O-])cc1`, the figure is 89.8%.
On the same count and under the same terms, the value for `COc1cc2nc(Nc3cccc(C(=O)O)c3)nc(N)c2cc1OC` was 90.4%.

The next assay concerns SK-MEL-5 melanoma. The assay is described as above. Conditions: 10 µM.
Consider `S=C1SCC(c2ccccc2)S1` (stereo not drawn), for which the growth is 103%.
In the case of `Nc1ncnc2[nH]c(=O)[nH]c12`, the growth is 100%.
Same read-out and setting: as for `Cc1ccc(S(=O)(=O)Oc2ccc3c4c(c(=O)oc3c2)CCCCC4)cc1`, the figure is 20.5%.
The same measure, in the same setting: as for `CCN(CC)CCSCCN(CC)CC`, the figure is 99.6%; as for `O=C(Nc1ccccc1)Nc1cccc(-n2cc(-c3ccncc3)c(-c3ccc(O)c(Cl)c3)n2)c1`, 42.8%; as for `O=C(Nc1cccc(-n2cc(-c3ccncc3)c(-c3ccc(O)c(Cl)c3)n2)c1)c1cccc(C(F)(F)F)c1`, 34.6%.
The same measure, in the same setting: as for `O=C(CC(NC(=O)OCc1ccccc1)C(=O)OCc1ccccc1)OCc1ccccc1` (stereo not drawn), the figure is 94.1%.
Turning to `COc1ccc(Oc2nc(NC3CCCC3)nc(Sc3ccc(OC)cc3)n2)cc1`, the growth is 45.7%.
In the case of `COc1ccc(-c2nn(-c3cccc(NC(=O)c4ccc(N5CCOCC5)c(C(F)(F)F)c4)c3)cc2-c2ccncc2)cc1Cl`, the growth is 68.2%.
In the case of `COc1ccc(-c2nn(-c3cccc(NC(=O)Nc4ccccc4)c3)cc2-c2ccncc2)cc1Cl`, the growth was 42.1%.
Same read-out and setting: as for `CCCCCCCCCCCCCCCC(=O)OC1[C@@H](OC(=O)CCCCCCCCCCCCCCC)[C@@H](C(=O)N[C@@H](CCCCN)C(=O)OC)O[C@H]1n1cnc2c(=O)[nH]c(NC(=O)C(C)C)nc21` (stereo partly drawn), the figure is 101%.
On the same count and under the same terms, as for `CCc1ccc2c(c1)N(CCO)C1=C(C(=O)OC1)C2c1cc(OC)c(OC)c(OC)c1` (stereo not drawn), the figure is -14.5% (active); as for `O=S(=O)(NCCCNc1nccc(-c2c(-c3ccc(F)cc3)nc3sccn23)n1)c1ccc2ccccc2c1`, 43.4%; as for `CN(C)c1ccc(/C=C/C=N/NC(=O)c2cc(O)c(O)c(O)c2)cc1`, 92.9%.
Take `Cc1ccc(S(=O)(=O)OCCN(CCOS(=O)(=O)c2ccc(C)cc2)c2c[nH]c(=O)[nH]c2=O)cc1`: the growth was 101%.
Same read-out and setting: as for `O=c1oc2cc(OS(=O)(=O)c3ccccc3)ccc2c2c1CCCCC2`, the figure is 26%; as for `COc1ccc(-c2nn(-c3cccc(NC(=O)c4ccc5c(c4)OCCO5)c3)cc2-c2ccncc2)cc1Cl`, 20%; as for `Cc1ncc(-c2ccoc2)c(NC2CCCCCC2)n1`, 99.6%.
Same read-out and setting: the value for `Clc1ccc(Sc2nc(NC3CC3)nc(Sc3ccc(Cl)cc3)n2)cc1` was 87.9%.
The same measure, in the same setting: as for `CN(C)CCN1C(=O)c2cccc3c(-c4ccc5ncn(C6CCCCC6)c5c4)ccc(c23)C1=O`, the figure is 21.4%; as for `O=C(Nc1cccc(-n2cc(-c3ccncc3)c(-c3ccc(O)c(Cl)c3)n2)c1)Nc1cccc(C(F)(F)F)c1`, -49% (active); as for `CN(C)Cc1cn(-c2ncc(-c3ccc(C(F)(F)F)cc3)c(NC3CCCCCC3)n2)nn1`, 80.6%.
Regarding `COc1ccc(/C=C/C(C)=N/OCC(=O)O)cc1`, the growth was 101%.
As to `COc1ccc(-c2nn(-c3cccc(NC(=O)c4cc(C(F)(F)F)cc(C(F)(F)F)c4)c3)cc2-c2ccncc2)cc1Cl`, the growth is 62.9%.
For `O=C1CC[C@@H]2CCCC[C@@H]2C1`, the growth was 110%.
For the molecule `COc1ccc(C2=NN(C(=O)c3ccc(S(C)(=O)=O)cc3)C(c3ccc(OC)c(OC)c3)C2)c(OC)c1` (stereo not drawn), the growth is 90%.
Still for that read-out and setting: as for `O=C1OCC2=C1C(c1cccc(Cl)c1)c1cc3c(cc1N2CCO)CCC3` (stereo not drawn), the figure is -8.14% (active); as for `COc1ccc2c(c1)N(CCO)C1=C(C(=O)OC1)C2c1cc(OC)c(OC)c(OC)c1` (stereo not drawn), -24.7% (active); as for `CCOC(=O)c1ccoc1`, 99.6%.
Same read-out and setting: as for `O=S(=O)(NCCNc1nccc(-c2c(-c3ccc(F)cc3)nc3sccn23)n1)c1ccc2ccccc2c1`, the figure is 69.2%; as for `CC1=C(N2CCOCC2)C(N2CCOCC2)=C(C)C(=O)C1=O`, 99.2%; as for `O=C1OCC2=C1C(c1ccc(Cl)c(Cl)c1)c1cc3c(cc1N2CCO)OCCO3` (stereo not drawn), 29.9%.
In the case of `COc1cc2c(cc1OC)N(CCO)C1=C(C(=O)OC1)C2c1ccc(Cl)c(Cl)c1` (stereo not drawn), the growth is 99.5%.
On the same count and under the same terms, as for `O=C1NC(=O)c2ncccc21`, the figure is 95.1%; as for `CNc1ncc(-c2ccc(C(F)(F)F)cc2)c(NC2CCCCCC2)n1`, 74.8%.
The same measure, in the same setting: the value for `COc1ccc(/C(=C2/O[C@@H]([C@H]3COC(C)(C)O3)[C@H]3OC(C)(C)O[C@@H]23)c2cc(OC)c(OC)c(OC)c2)cc1O` was 61.8%; that for `O=C(NC(Cc1ccc(O)cc1)C(=O)N=Nc1c(O)[nH]c2ccccc12)c1ccccc1` (stereo not drawn) was 92.4%; that for `O=C(CNC(=O)OCc1ccccc1)NCC(=O)Oc1ccc([N+](=O)[O-])cc1` was 98.1%.
The same measure, in the same setting: as for `COc1cc2nc(Nc3cccc(C(=O)O)c3)nc(N)c2cc1OC`, the figure is 99.7%.
